# Measurements as given in PubChem BioAssay (NCATS).
# Inconclusive results are not listed. Entries that show only a call come without a potency. Calls of active or inactive are those of the source. Calls follow the shape of the dose curve; as a rule, active = well fitted cell-killing curve with a large enough effect; inconclusive = small, poorly fitted or top-dose-only effect, or effect the other way; inactive = flat fitted curve, though single readings scatter.
# Experiment: qHTS assay for cell viability of the p53RE-bla HCT-116 cell line (AID 743292); also: nearly all actives have a fitted effect of over 55% in size
# Conditions: p53RE-bla HCT-116 viability, ATP luminescence, 16 h; series mostly up to 95 µM
# From the text: U.S. Tox21 Program National Center for Advancing Translational Sciences [NCATS] NIH Chemical Genomics Center [NCGC] U.S. Environmental Protection Agency [EPA] National Institutes of Environmental Health Sciences [NIEHS] National Toxicology Program [NTP] U.S. Food and Drug Administration [FDA] Tox21 Assay Overview: The CellTiter-Glo Luminescent Cell Viability Assay (Promega, Madison, WI) is a homogeneous method to determine the number of viable cells in culture based on quantitation of the ATP present, which signals the presence of metabolically active cells. This cell viability assay was used to screen environmental chemicals in the CellSensor p53RE-bla HCT-116 cell line (Invitrogen).
# Tox21 Assay Protocol Summary: Cell viability after compound treatment was measured using a luciferase-coupled ATP quantitation assay (CellTiter-Glo viability assay, Promega, Madison, WI) in CellSensor p53RE-bla HCT-116 cell line (Invitrogen). Total intracellular ATP content corresponds to the number of metabolically competent cells after compound treatment. The cells were dispensed at 4,000 cells/5 uL/well in 1,536-well white/solid bottom assay plates using a Flying Reagent Dispenser (Aurora Discovery, San Diego, CA). The cells were incubated for 5 h at 37 C, followed by the addition of 23 nL of compounds dissolved in DMSO, positive controls or DMSO only using a pintool work station (Kalypsys, San Diego, CA). The assay plates were incubated for 16 h at 37 C, followed by the addition of 5 uL/well of CellTiter-Glo reagent. After 30 min incubation at room temperature, the luminescence intensity of the plates was measured using a ViewLux plate reader (PerkinElmer, Shelton, CT).
# Potency is read from the fitted curve at half-maximal effect.
row,Structure (SMILES),Potency
1,COc1ccc(C(=O)Nc2ccccc2)cc1[N+](=O)[O-],inactive
2,CCNC(=S)NCC,inactive
3,C1CCCNCC1,inactive
4,O=Nc1ccc(Nc2ccccc2)cc1,inactive
5,COc1cc(-c2ccc(N=C=O)c(OC)c2)ccc1N=C=O,inactive
6,C=CC1CO1 (stereo not given),inactive
7,CC(C)COC(=O)COc1cc(Cl)c(Cl)cc1Cl,inactive
8,CC(=O)OCc1ccc2c(c1)OCO2,inactive
9,O=[N+]([O-])c1cccc(I)c1,inactive
10,CN(C)c1ccc(Cc2ccc(N(C)C)cc2)cc1,inactive
11,Nc1ccc(N)c(Cl)c1,inactive
12,NC(=O)c1ccc([N+](=O)[O-])cc1,inactive
13,CCOc1ccc2nc(N)sc2c1,inactive
14,O=C(Cl)c1ccc([N+](=O)[O-])cc1,inactive
15,c1ccc2ncccc2c1,inactive
16,OCC(CO)(CBr)CBr,inactive
17,C=CC(=O)OCCCCCCOC(=O)C=C,inactive
18,Oc1ccc2c(c1)OCO2,inactive
19,COc1ccc([N+](=O)[O-])cc1N,inactive
20,Nc1ccccc1O,inactive

row,Structure (SMILES),Potency
1,C[C@@H]1CC2(OC(O)[C@]3(C)O[C@H]23)O[C@H]2C[C@@]3(C)[C@@H]4CC[C@H]5C(C)(C)C(O[C@@H]6OC[C@@H](O)[C@H](O)[C@H]6O)CC[C@@]56C[C@@]46CC[C@]3(C)[C@@H]12 (stereo not given in full),inactive
2,O=[N+]([O-])c1cc(Cl)c(Cl)c(Cl)c1Cl,inactive
3,c1ccc(CSCc2ccccc2)cc1,inactive
4,CCCCCCN,inactive
5,CC1=C(/C=C/C(C)=C/C=C/C(C)=C/C=O)C(C)(C)CCC1,50.1 µM (active)
6,COc1ccc(C)cc1N,inactive
7,Nc1cnn([C@@H]2O[C@H](CO)[C@@H](O)[C@H]2O)c(=O)n1,inactive
8,Nc1ccc(N=Nc2ccccc2)c(N)c1,inactive
9,CCCCCCCCOc1ccc(C(=O)O)cc1,inactive
10,O=C(O)c1cc(N=Nc2ccc([N+](=O)[O-])cc2)ccc1O,inactive
11,OCC(CBr)(CBr)CBr,inactive
12,C/C=C/C=C/C=O,inactive
13,Nc1ccc2c(c1)C(=O)c1ccccc1C2=O,inactive
14,CCCCCCc1ccc(-c2ccc(C#N)cc2)cc1,inactive
15,Cc1c(C(=O)O)c(O)cc2c1C(=O)c1c(O)c([C@H]3O[C@H](CO)[C@@H](O)[C@H](O)[C@H]3O)c(O)c(O)c1C2=O,44.7 µM (active)
16,CC(C)(C)C(=O)C1C(=O)c2ccccc2C1=O,inactive
17,O=CC(=O)c1ccccc1,inactive
18,Cc1cc2nc(N)sc2cc1C,inactive
19,Brc1cc(Br)c(Oc2cc(Br)c(Br)cc2Br)cc1Br,inactive
20,Brc1ccc(-c2ccccc2)cc1,inactive
